Data: article PMC11062922 (Nature Chemical Biology, 2023)
Where two headings read alike, the source gives them in different places.

Columns and labels:
Design in all cases: species or system human, MV4-11 + K-562 + COLO205 + SK-N-BE2 + OVCAR-8
PRKX = conditions: read-out: apparent Kd, n = 1
ROCK2 = conditions: read-out: apparent Kd, n = 1
RIOK2 = conditions: read-out: apparent Kd; compound concentrations: 100 nM and 1000 nM (sheet 'Samples'), CATDS: 5.2095061468969701E-2; n = 1
STK3 = conditions: read-out: apparent Kd, n = 1
PHKG2 = conditions: read-out: apparent Kd; compound concentrations:100 nM and 1000 nM (sheet 'Samples'); n = 1
TNIK = conditions: read-out: apparent Kd, n = 1
CDK17 = conditions: read-out: apparent Kd, n = 1
CSNK1A1 = conditions: read-out: apparent Kd, compound concentrations: 100 nM and 1000 nM (sheet 'Samples'), n = 1
STK16 = conditions: read-out: apparent Kd, compound concentrations: 100 nM and 1000 nM (sheet 'Samples'), n = 1
HCK = conditions: read-out: apparent Kd, compound concentrations: 100 nM and 1000 nM (sheet 'Samples'), n = 1
SRC = conditions: read-out: apparent Kd; compound concentrations: 100 nM and 1000 nM (sheet 'Samples'), CATDS: 5.0295032408805701E-2; n = 1
MAPK10 = conditions: read-out: apparent Kd, compound concentrations: 100 nM and 1000 nM (sheet 'Samples'), n = 1
MAPK8 = conditions: read-out: apparent Kd; compound concentrations: 100 nM and 1000 nM (sheet 'Samples'), CATDS: 2.3865575859687099E-2; n = 1
EPHA2 = conditions: read-out: apparent Kd, compound concentrations: 100 nM and 1000 nM (sheet 'Samples'), n = 1
PTK6 = conditions: read-out: apparent Kd, compound concentrations: 100 nM and 1000 nM (sheet 'Samples'), n = 1
ABL1 = conditions: read-out: apparent Kd; compound concentrations: 100 nM and 1000 nM (sheet 'Samples'), CATDS: 3.6017646503182399E-2; n = 1
ABL2 = conditions: read-out: apparent Kd; compound concentrations: 100 nM and 1000 nM (sheet 'Samples'), CATDS: 5.7742248446513503E-2; n = 1
[1] = compound concentrations:100 nM and 1000 nM (sheet 'Samples')

Question: Which potency estimated from few doses (PRKX; [1]) does the source give for `CCn1c(-c2nonc2N)nc2cncc(C(=O)N3CC[C@H](N)C3)c21.Cl` [SB-772077-B] here?
Answer: 177 nM

Question: What about the potency estimated from few doses (ROCK2; [1]) of the same compound?
Answer: 11.6 nM

Question: Which potency estimated from few doses (RIOK2) does the source give for `CNc1nccc(-c2ccc3c(N)n[nH]c3c2)n1` [GSK2206003A] here?
Answer: 1360 nM

Question: For `CN(C)c1ccc2c(c1)/C(=C/Nc1ccc(S(N)(=O)=O)cc1)C(=O)N2` [GW416469X], which potency estimated from few doses (STK3; compound concentrations: 100 nM and 1000 nM (sheet 'Samples'), CATDS: 7.8286215558842895E-2) is on record?
Answer: 1330 nM

Question: What does the source list for `O=C(Nc1n[nH]c2nc(-c3ccccc3O)ccc12)C1CC1` [SB-711880]?
Answer: potency estimated from few doses (PHKG2): 1550 nM; potency estimated from few doses (STK3; [1]): 483 nM; potency estimated from few doses (TNIK; [1]): 1150 nM

Question: `Nc1nccc(-c2ccc3c(N)n[nH]c3c2)n1` [GSK1034945A] was tested. Which potency estimated from few doses (PRKX; [1]) did it give?
Answer: 1040 nM

Question: Which results are given for `NS(=O)(=O)c1ccc(N/C=C2\C(=O)Nc3ccc4ncsc4c32)cc1` [GW297361X]?
Answer: potency estimated from few doses (CDK17; compound concentrations: 100 nM and 1000 nM (sheet 'Samples'), CATDS: 3.2920302363338198E-2): 1410 nM; potency estimated from few doses (STK3; compound concentrations: 100 nM and 1000 nM (sheet 'Samples'), CATDS: 4.8533419751013301E-2): 558 nM; potency estimated from few doses (TNIK; compound concentrations: 100 nM and 1000 nM (sheet 'Samples'), CATDS: 3.6664419763171099E-2): 1050 nM

Question: `CCC(CC)(CC)n1cnc2c(N)ncnc21` [SKF-97620] was tested. Which potency estimated from few doses (CSNK1A1; CATDS: 2.3982037208091899E-2) did it give?
Answer: 2040 nM

Question: What about the potency estimated from few doses (ROCK2; compound concentrations: 100 nM and 1000 nM (sheet 'Samples'), CATDS: 2.44983042375609E-2) of the same compound?
Answer: 1890 nM

Question: And the potency estimated from few doses (STK16; CATDS: 2.4791853580208099E-2)?
Answer: 1810 nM

Question: For `COc1ccc(Nc2nccc(NCCNC(=O)Nc3cc(C)ccc3C)n2)cc1` [GSK1379899A], which potency estimated from few doses (CSNK1A1; CATDS: 3.9039606822866203E-2) is on record?
Answer: 2320 nM

Question: And the potency estimated from few doses (HCK; CATDS: 4.52340510871738E-2)?
Answer: 1500 nM

Question: And the potency estimated from few doses (SRC)?
Answer: 1150 nM

Question: Which results are given for `Cl.Cl.NC[C@H](CC1CCCCC1)NC(=O)c1ccc(-c2ccnc3[nH]ccc23)s1.NC[C@H](CC1CCCCC1)NC(=O)c1ccc(-c2ccnc3[nH]ccc23)s1` [GSK1581428A]?
Answer: potency estimated from few doses (PRKX; [1]): 14.8 nM; potency estimated from few doses (ROCK2; [1]): 22.8 nM

Question: How did the potency estimated from few doses (CDK17; compound concentrations: 100 nM and 1000 nM (sheet 'Samples'), CATDS: 2.52216381525E-2) turn out when `CN[C@H](C#Cc1c(F)ccc2c1/C(=C/c1[nH]ccc1OC)C(=O)N2)CO.Cl` [RO0283049-001] was run?
Answer: 797 nM

Question: What about the potency estimated from few doses (MAPK10; CATDS: 2.5716910898498702E-2) of the same compound?
Answer: 751 nM

Question: What about the potency estimated from few doses (MAPK8) of the same compound?
Answer: 951 nM

Question: What about the potency estimated from few doses (STK16; CATDS: 2.2828381206070801E-2) of the same compound?
Answer: 1110 nM

Question: What about the potency estimated from few doses (STK3; compound concentrations: 100 nM and 1000 nM (sheet 'Samples'), CATDS: 2.5923871339058099E-2) of the same compound?
Answer: 733 nM

Question: With `COc1cc[nH]c1/C=C1\C(=O)Nc2ccc([N+](=O)[O-])c(N3CC[C@@H](O)C3)c21` [RO0504985-000] as the compound, how does the potency estimated from few doses (CDK17; compound concentrations: 100 nM and 1000 nM (sheet 'Samples'), CATDS: 2.9599513328136099E-2) read?
Answer: 2050 nM

Question: What about the potency estimated from few doses (MAPK10; CATDS: 3.16649097319332E-2) of the same compound?
Answer: 1540 nM

Question: What about the potency estimated from few doses (STK16; CATDS: 3.4591069451125701E-2) of the same compound?
Answer: 1100 nM

Question: For `O=C1N=C(N[C@H](CO)c2ccccc2)S/C1=C\c1ccc2ncccc2c1` [RO4554339-000], which potency estimated from few doses (PRKX; compound concentrations: 100 nM and 1000 nM (sheet 'Samples'), CATDS: 0.109723190232525) is on record?
Answer: 705 nM

Question: What does the source list for `Cl.Cl.NCC(NC(=O)c1cc(-c2ccnc3[nH]ccc23)cs1)c1ccccc1.NCC(NC(=O)c1cc(-c2ccnc3[nH]ccc23)cs1)c1ccccc1` (centres unmarked) [GSK1229959A]?
Answer: potency estimated from few doses (CSNK1A1; CATDS: 1.7292199039589701E-2): 1760 nM; potency estimated from few doses (PRKX; compound concentrations: 100 nM and 1000 nM (sheet 'Samples'), CATDS: 6.1031439007252199E-2): 21.6 nM; potency estimated from few doses (ROCK2; compound concentrations: 100 nM and 1000 nM (sheet 'Samples'), CATDS: 0.12516480015121101): 6.2 nM

Question: Which potency estimated from few doses (CDK17; [1]) does the source give for `CC(C)(CO)CNC(=O)c1ccc2c(c1)/C(=N/Nc1ccc(S(N)(=O)=O)cc1)C(=O)N2` [GW301784X] here?
Answer: 212 nM

Question: Which results are given for `Cl.Nc1nc(-c2ccc3c(c2)C(=Cc2cc(Br)c(O)c(Br)c2)C(=O)N3)cs1` [GW407323A]?
Answer: potency estimated from few doses (CDK17; compound concentrations: 100 nM and 1000 nM (sheet 'Samples'), CATDS: 2.78233460707746E-2): 2030 nM; potency estimated from few doses (TNIK; compound concentrations: 100 nM and 1000 nM (sheet 'Samples'), CATDS: 0.10928508706444801): 58.6 nM

Question: `Cl.Cn1c(=O)c(Cc2ccccc2F)cc2cnc(NC3CCOCC3)nc21` [RO3305377-001] was tested. Which potency estimated from few doses (EPHA2; CATDS: 2.1099204097422001E-2) did it give?
Answer: 976 nM

Question: And the potency estimated from few doses (MAPK10; CATDS: 2.2981904071827101E-2)?
Answer: 800 nM

Question: What about the potency estimated from few doses (PTK6; CATDS: 1.9530380694073899E-2) of the same compound?
Answer: 1190 nM

Question: `COc1cc2ncn(-c3cc(OCc4ccccc4S(C)(=O)=O)c(C#N)s3)c2cc1OC` [GSK319347A] was tested. Which potency estimated from few doses (TNIK; compound concentrations: 100 nM and 1000 nM (sheet 'Samples'), CATDS: 7.3332449024222507E-2) did it give?
Answer: 2280 nM

Question: For `Cl.Oc1cccc(Nc2ccnc3cc(-c4ccncc4)ccc23)c1` [GW494601A], which potency estimated from few doses (ABL1) is on record?
Answer: 127 nM

Question: And the potency estimated from few doses (ABL2)?
Answer: 32.5 nM

Question: What about the potency estimated from few doses (EPHA2; CATDS: 2.3824924917130601E-2) of the same compound?
Answer: 600 nM

Question: And the potency estimated from few doses (HCK; CATDS: 2.0776424104180801E-2)?
Answer: 1170 nM

Question: What about the potency estimated from few doses (PTK6; CATDS: 1.98277031575195E-2) of the same compound?
Answer: 1530 nM

Question: What about the potency estimated from few doses (TNIK; compound concentrations: 100 nM and 1000 nM (sheet 'Samples'), CATDS: 2.0441514499226199E-2) of the same compound?
Answer: 1280 nM
